# Measurements as given in PubChem BioAssay AID727 (The Scripps Research Institute Molecular Screening Center, 2007).
# Screen size: about 97,000 compounds; about 810 (0.84%) were called active. What follows is part of a selection rich in actives, with near analogues and random picks from the rest. Unmarked numbers belong to inactive results. No stated cut-off is given here; in the data, active means inhibition above about 19%; inactive means the rest.
# Biological target: Focal adhesion kinase 1 (Homo sapiens) (UniProt Q05397)
# Assay: human PTK2 enzyme activity blockers – biochemical, primary screen (AID 727);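 further: 0% = DMSO and 100% = reference compound high control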
# Details: biochemical FAK kinase activity assay; hits give high values;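 tested at 7 µM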
# Sequence of Focal adhesion kinase 1 (Homo sapiens) (Q05397 whole entry, looked up): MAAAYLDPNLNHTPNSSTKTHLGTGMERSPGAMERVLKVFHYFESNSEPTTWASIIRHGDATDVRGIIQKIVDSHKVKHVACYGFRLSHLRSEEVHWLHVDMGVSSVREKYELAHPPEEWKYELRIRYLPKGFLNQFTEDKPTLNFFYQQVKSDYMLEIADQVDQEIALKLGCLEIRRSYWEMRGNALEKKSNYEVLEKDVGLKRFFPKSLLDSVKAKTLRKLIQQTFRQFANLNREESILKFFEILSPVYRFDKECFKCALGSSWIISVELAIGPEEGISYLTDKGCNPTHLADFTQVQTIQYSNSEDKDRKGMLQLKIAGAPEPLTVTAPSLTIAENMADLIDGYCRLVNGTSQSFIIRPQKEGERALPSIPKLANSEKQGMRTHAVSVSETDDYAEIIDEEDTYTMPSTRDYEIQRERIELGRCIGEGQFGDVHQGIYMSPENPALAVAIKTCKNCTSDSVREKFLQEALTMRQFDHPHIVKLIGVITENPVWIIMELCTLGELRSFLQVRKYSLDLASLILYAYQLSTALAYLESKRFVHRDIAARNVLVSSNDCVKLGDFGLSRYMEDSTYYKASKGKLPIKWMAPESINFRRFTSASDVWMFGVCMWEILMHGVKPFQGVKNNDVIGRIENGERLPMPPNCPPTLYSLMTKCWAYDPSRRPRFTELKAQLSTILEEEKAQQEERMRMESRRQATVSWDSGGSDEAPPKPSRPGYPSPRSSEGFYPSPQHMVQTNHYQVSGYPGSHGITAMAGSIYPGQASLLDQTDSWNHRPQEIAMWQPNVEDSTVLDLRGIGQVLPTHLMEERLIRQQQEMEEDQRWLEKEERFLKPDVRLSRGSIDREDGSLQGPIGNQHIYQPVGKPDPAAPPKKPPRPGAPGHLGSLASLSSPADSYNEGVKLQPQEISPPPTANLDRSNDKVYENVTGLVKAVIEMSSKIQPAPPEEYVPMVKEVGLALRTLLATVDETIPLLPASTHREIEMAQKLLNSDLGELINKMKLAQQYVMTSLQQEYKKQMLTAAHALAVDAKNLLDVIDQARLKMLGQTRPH
row,SMILES,inhibition
1,CC(=NCc1ccco1)c1c(C(F)(F)F)[nH]n(-c2nc3ccccc3s2)c1=O,5.23%
2,COC(=O)/C(=C\Nc1ccccc1)NC(=O)c1ccc(Cl)cc1Cl,0.67%
3,CCOC(=O)CNC(=O)CSc1nnnn1-c1cc(C)ccc1C,-0.99%
4,CCOc1cc2[nH]c(=S)n(Cc3ccc(C(=O)NCCOC)cc3)c(=O)c2cc1OCC,1.95%
5,CCN1C(=O)/C(=C\N2CCOCC2)SC1=S,-1.1%
6,CC(=O)c1ccc(Cc2ncc(C(F)(F)F)cc2Cl)s1,32.1% (active)
7,Cc1cc(C)n(-c2nc(SCC(=O)N3CCCC3)c3c4c(sc3n2)CCCC4)n1,1.79%
8,C=CCn1c(SCc2c(C(=O)OC)sc(N)c2C(=O)OC)nnc1-c1ccc(Cl)cc1,1.31%
9,COc1ccc(S(=O)(=O)N/N=C\c2ccc(OC)c(COc3ccc(C)cc3[N+](=O)[O-])c2)cc1,2.51%
10,Cc1ccc(-n2nc3ccc(NC(=O)/C=C/c4ccco4)cc3n2)cc1C,19.2% (active)
11,O=[N+]([O-])c1ccc(C=Nc2ccc(Cl)cc2Cl)s1,20.7% (active)
12,O=C(/C=C/c1ccco1)Nc1ccc(Oc2ccccc2)cc1,0.45%
13,O=C1C(=O)N(c2ccccc2)c2ccccc21,-1.97%
14,Cc1nn(CC(=O)Nc2ccc3c(c2)nc(CN2CCCCC2)n3C)c(=O)c2ccccc12,3.98%
15,COc1ccc(C2C=C(c3ccc(Br)cc3)Nc3nc(NS(C)(=O)=O)nn32)cc1 (stereo unspecified),-9.88%
16,CC(=O)c1cccc(NC(=O)N2CCCC2C(=O)NCCc2ccccc2)c1 (stereo unspecified),-0.1%
17,C[C@H](NC(=O)OC(C)(C)C)c1nnc(SCC(=O)Nc2ccc(Br)cc2)o1,-1.41%
18,CC(C)CC(N=C1NC(C)(C)Cc2ccccc21)C(=O)O (stereo unspecified),-1%

row,SMILES,inhibition
1,O=C1C2N=NN(CC(=O)N3N=C(c4cccc5ccccc45)CC3c3ccccc3)C2C(=O)N1c1ccccc1 (stereo unspecified),1.07%
2,COc1ccccc1OCCNc1cc(N2CCOCC2)ccc1[N+](=O)[O-],0.07%
3,O=[N+]([O-])c1ccc(Oc2ccc(F)cc2Br)c2ccncc12,19.1% (active)
4,CCCOc1ccc(NC(=O)C2CCCNC2=O)cc1 (stereo unspecified),40.2% (active)
5,O=C(c1ccccn1)c1ncc(C(F)(F)F)cc1Cl,-4.84%
6,COc1ccc(OC)c(N=Cc2c(O)[nH]c3ccccc23)c1,13.7%
7,Cc1ccc(NC(=S)NC(=O)c2ccc(-c3ccccc3)cc2)c(C)c1,1.93%
8,CCc1nnc(NC(=O)c2nc3nccc(C)n3n2)s1,-3.17%
9,C/C=C/C(=O)OCC(=O)Nc1ccc(F)cc1Cl,-4.03%
10,CC(=NCc1ccco1)C1=C(O)c2ccccc2C1=O,27.9% (active)
11,COc1ccc(C2C(C#N)=C(/N=C/N3CCOCC3)OC3=C2C(=O)CC(C)(C)C3)cc1OC (stereo unspecified),0.22%
12,COc1ccc(CCn2c(=N)c(C(=O)NCc3ccco3)cc3c(=O)n4cccc(C)c4nc32)cc1,1.33%
13,Clc1ccccc1CSc1nnc(-c2ccco2)c(-c2ccco2)n1,31.9% (active)
14,Cc1cccc(NC(=O)c2cc(N3C(=O)CCC3=O)ccc2Cl)n1,-0.12%
15,CN(Cc1ccccc1)C(=O)COc1ccccc1,-1.65%
16,CCN(c1ccccc1)S(=O)(=O)c1ccc(NC(=O)C(C)(C)C)cc1,-0.76%
17,COc1ccc(CN(Cc2ccco2)S(=O)(=O)c2ccc(S(=O)(=O)N3CCCC3)cc2)cc1,-0.01%
18,C#CCN(N(C)c1ncc(C(F)(F)F)cc1Cl)S(=O)(=O)c1ccc2ccccc2c1,-0.5%
